Assay outcomes from PubChem BioAssay.
GPR151 ag = human GPR151 activation; Q8TDV0; PathHunter beta-arrestin GPR151 cells, luminescence; activation, % at 11.2 µM; 650,000 compounds, 1% hits; in the data active means activation above about 4.9%;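 further: 0% = median of compound wells and 100% = cells with positive control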
Target sequence (Q8TDV0 whole entry, looked up): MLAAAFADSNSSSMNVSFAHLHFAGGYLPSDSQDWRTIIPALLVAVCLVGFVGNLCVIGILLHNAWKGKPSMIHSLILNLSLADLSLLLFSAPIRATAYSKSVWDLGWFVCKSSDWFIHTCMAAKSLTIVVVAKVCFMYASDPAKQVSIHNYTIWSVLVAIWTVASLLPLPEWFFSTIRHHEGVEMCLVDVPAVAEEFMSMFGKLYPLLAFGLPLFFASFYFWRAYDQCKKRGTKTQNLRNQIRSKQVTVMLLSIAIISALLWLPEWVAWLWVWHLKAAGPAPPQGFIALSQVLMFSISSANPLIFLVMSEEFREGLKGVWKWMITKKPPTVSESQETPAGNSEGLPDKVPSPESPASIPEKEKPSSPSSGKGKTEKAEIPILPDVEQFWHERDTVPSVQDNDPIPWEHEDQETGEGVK
FBW7 act = human FBW7 E3 ligase activation, primary screen; normalized activity (activation), % at 26.1 µM; AID 1259310; AlphaScreen FBW7–phospho-cyclin E peptide binding, activator screen; 650,000 compounds, 0.13% hits; in the data active means normalized activity above about 1.9%;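 further: purified mutant Fbw7 with reduced substrate affinity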
TEAD-YAP block = TEAD-YAP interaction inhibition; HEK-TIYL cells, TEAD-Gal4/YAP UAS-luciferase luminescence; inhibition, % at 9.12 µM; 640,000 compounds, 1.4% hits; in the data active means inhibition above about 32%;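 further: 0% = median of test compound wells and 100% = reference inhibitor wells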
MITF inh = human MITF inhibition, primary screen | AlphaScreen MITF homodimerization, bead proximity signal | inhibition, % at 2.6 µM | 650,000 compounds, 0.91% hits; in the data active means inhibition above about 50%;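 further: 0% = vehicle wells with protein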
Numbers without * were called inactive. Sampled rows, rich in hits. Any-hit rate of the full collection: about 3.5%.

SMILES	GPR151 ag	FBW7 act	TEAD-YAP block	MITF inh
O=C(N/N=C/c1c(O)ccc2ccccc12)c1ccc[n+](CCO)c1	1	-1	-5	90*
O=C(CCC1(Cc2ccc3ccccc3c2)CCC(=O)N1)NC1CC1 (stereo not given)	0	0	7	9
NC(CO)C(=O)NNCc1ccc(O)c(O)c1O (stereo not given)	2	0	-6	88*
c1cnc2ccc(Nc3nc(NCCN4CCOCC4)c4ncn(-c5ccsc5)c4n3)cc2c1	0	0	48*	4
c1cc(Nc2ccc(N3CCOCC3)cc2)nc(NCc2ccc3c(c2)OCO3)n1	1	0	38*	6
CCc1cc2cc3c(cc2nc1SCC(=O)NC(C)(C)C)OCCO3	-1	0	47*	10
CCOC(=O)C1CCCN(c2c(NCCCN3CCN(C)CC3)c(=O)c2=O)C1 (stereo not given)	0	0	5	-3
COc1cccc(-c2nnc3sc(CN4CCc5ccccc5C4)cn23)c1	1	0	49*	3
COc1ccc(-n2nc(C(=O)NC3CC3)c3c4ccccc4n(C)c3c2=O)cc1	-1	0	2	0
CCN(CC)CCCNc1nc2cc(OC)c(OC)cc2c2nc(-c3ccccc3)nn12	1	0	32*	17
COc1ccc(/C=N/NC(=O)c2cc(C)[nH]n2)c(OC)c1	-2	2.3*	-13	21
CN1CCN(C(CNS(=O)(=O)c2ccc(Cl)cc2)c2ccc3c(c2)OCO3)CC1 (stereo not given)	0	2.4*	13	17
COc1ccc2c(c1)N(C)/C(=C/c1cccc[n+]1C)S2	-1	0	77*	12
O=C(NCc1cccc(C(F)(F)F)c1)c1ccc2nc(NCc3cccnc3)sc2c1	-1	0	4	-2
CCCNC(=O)C/C(C)=N/NC(=O)c1ccc(OC)c(OC)c1	-1	0	34*	-11
COc1cccc(/C=C2/SC(NC(C)=O)=NC2=O)c1OC	0	0	-1	-19
CCc1ccc2nc3sc(C(N)=O)c(N)c3cc2c1	-3	0	92*	11
Cc1cccc(OCCCC(=O)Nc2nccs2)c1	2	0	4	-5
CCOCc1cc(CN2CCOCC2)c(O)c2ncccc12	-1	-1	-3	86*
S=C(Nc1ccccc1Cl)N(CCN1CCCCCC1)Cc1ccco1	3	0	-3	-1
Cc1nc2ncnn2c(NCCc2ccccc2)c1C	-1	1	42*	17
CCOC(=O)C1CCCN(C(=O)c2cc(-c3ccc(F)cc3)no2)C1 (stereo not given)	1	0	6	5
Cc1ccc2nc(-c3ccccc3)cc(C(=O)N3CCC(C(N)=O)CC3)c2c1	-1	0	2	-7
CCOC(=O)N1CCN(C(=O)C2CCN(Cc3cccc(OC)c3O)CC2)CC1	-1	0	-6	55*
O=C1C(c2ccc(F)cc2)N(C2CCCCC2)C(=O)CN1C1CCCCC1 (stereo not given)	1	0	-11	-2
SMILES	GPR151 ag	FBW7 act	TEAD-YAP block	MITF inh
O=C(OCc1ccccc1)N1CCN2C(=O)[C@@H]3CCCN3C(=O)[C@H]2C1	1	0	-5	2
O=C(Nc1ccc(C(=O)N2CCOCC2)cc1)c1ccc(Cl)cc1Cl	0	0	-11	-5
CC(=O)Nc1ccc(Nc2nc(NCCN3CCOCC3)nc3c2ncn3-c2ccsc2)cc1	0	0	51*	-5
Cc1nc2nc(SCC(=O)NCCc3ccccc3)nn2c(C)c1Cc1ccc(Cl)cc1	0	0	3	-5
Cc1cc(C)c(C)c(OCCNC(C)(C)C)c1	1	0	10	14
CCOc1ccc(C2C(C(=O)OC)=C(C)NC3=C2C(=O)CC(c2ccc(OC)c(OC)c2)C3)cc1OC (stereo not given)	-1	0	41*	-1
CCC(=O)N1CCCC(c2nnc(-c3ccccc3F)s2)C1 (stereo not given)	-6	0	74*	6
COc1ccccc1NC(=S)c1ccccn1	1	0	-38	18
Cc1ccc(S(=O)(=O)Nc2ccccc2F)cc1C(=O)O	-1	0	-3	-2
O=C(Nc1ccc(N2CCOCC2)cc1)C1CCN(c2ccc(Nc3ccc4ncccc4c3)nn2)CC1	3	0	40*	37
Cn1nc(-c2ccc(F)cc2)nc2c(=O)n(C)c(=O)nc1-2	-8	0	89*	18
O=C1OCC2=C1C(c1ccc(F)cc1)c1cc3c(cc1N2)OCO3 (stereo not given)	0	0	50*	-2
COc1ccc(-c2nc(C(N)=O)c3[nH]c(=O)n(-c4ccc(F)cc4)c3n2)cc1OC	-2	0	8	1
O=C(COC(=O)c1cc(O)[nH]c(=O)c1)Nc1cc(C(F)(F)F)ccc1Cl	2	0	-1	15
NC1=NN=C(c2ccc3c(c2)OCCO3)CS1	0	0	-13	1
COc1ccc(CCNc2ccc3nnc(CCNC(=O)c4ccccc4)n3n2)cc1	1	0	12	0
COc1ccccc1N1CCN(c2ncc(C(=O)N3CCN(c4ccccn4)CC3)c3ccccc23)CC1	-1	1	1	13
COc1cccc(OCC(=O)N(Cc2nc(-c3ccccc3)no2)C(C)C)c1	0	0	-5	7
O=C(/C=C/c1ccc2c(c1)OCO2)Nc1ccccn1	-9	-1	67*	0
COc1ccc(-c2cc(Nc3ccc(Oc4ccccc4)cc3)nc(N)n2)cn1	2	0	44*	6
Cc1c(NC(=S)NN)c(=O)n(-c2ccccc2)n1C	3	0	-3	2
Cc1cc(Nc2ccc3c(c2)OCO3)nc(Nc2nccc3ccccc23)n1	0	0	35*	2
CC(=O)NNC(=O)c1ccc(Cl)cc1	0	1	-4	-1
COc1cc(C2CC(c3c(O)cc(C)oc3=O)=Nc3ccccc3S2)cc(OC)c1O (stereo not given)	1	0	44*	12
O=C(Nc1cccnc1)c1cc2n(n1)C(C(F)(F)F)CC(c1ccc(Br)cc1)N2 (stereo not given)	-1	0	-5	3
SMILES	GPR151 ag	FBW7 act	TEAD-YAP block	MITF inh
Oc1ccc(CCNc2nc(Nc3ncccn3)nc3c2ncn3-c2ccccc2)cc1	-1	0	15	19
O/C(=C\c1ccc2ccccc2n1)c1ccc(O)cc1O	-2	0	75*	-2
COc1ccc(Nc2nc(C)cc(NCc3cccc(C(F)(F)F)c3)n2)cn1	1	1.9*	29	6
O=C(NC(=S)Nc1ccc(Cl)cn1)c1ccccc1[N+](=O)[O-]	-1	0	-12	21
COc1ccc(/C=C/C(=O)Nc2ccc(F)cc2)cc1	-6	0	-66	9
CCCCOC(=O)c1cc(NC(=S)NC(=O)/C=C/c2ccccc2)ccc1Cl	0	0	12	19
CC1CCCCN1CCCNc1nc2ccccc2c2nc(-c3ccncc3)nn12 (stereo not given)	1	0	80*	5
O=C(COC(=O)c1ccc2ccccc2n1)c1ccccc1	0	0	1	-1
